According to PubChem BioAssay:
The source made the active and inactive calls.

Experiments:
[1] = system: PRMT1 (protein arginine N-methyltransferase 1); assay: small molecules binding arginine methyltransferase PRMT1 – biochemical, small-molecule microarray, 635 nm fluorescence, primary screen (AID 1088); conditions: higher = more signal;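 further: binding of Prmt1 protein to compounds spotted on small-molecule microarray slides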
[2] = growth effects on S. cerevisiae YJM789 – YJM789 clinical isolate, OD600, 24 h, basal, primary screen (AID 1089); conditions: higher = more signal, called active from +8 up or from −8 down;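 further: growth of clinical yeast isolate S. cerevisiae YJM 789 seeded 1000 cells per well; test concentration not given here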
[3] = S. pombe growth modifiers, basal conditions – strain 972, OD600, 24 h, no modulator, primary screen (AID 1090);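 further: basal condition with compound alone and no growth modifier present; test concentration not given here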; conditions: S. pombe 972 growth, higher = more signal, called active from +8 up or from −8 down
[4] = budding yeast growth modifiers under rapamycin – strain BY4716, OD600, 96 h, primary screen (AID 1091); further: test concentration not given here; conditions: S. cerevisiae BY4716 + rapamycin, higher = more signal, called active from +8 up or from −8 down
[5] = molecular target: Torsin-1A-interacting protein 2 (Homo sapiens) (UniProt Q8NFQ8); assay: small molecules binding lysate-expressed LULL1 – cell lysate, human LULL1 lysate, 635/667 nm fluorescence, primary screen (AID 1092); conditions: small-molecule microarray, hLULL1 lysate binding, 635 nm fluorescence; higher = more signal;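 further: probe is lysate of COS7 cells overexpressing human LULL1; score merges per-feature 667 nm fluorescence with signal-to-noise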
Torsin-1A-interacting protein 2 (Homo sapiens), sequence (Q8NFQ8 whole entry, looked up): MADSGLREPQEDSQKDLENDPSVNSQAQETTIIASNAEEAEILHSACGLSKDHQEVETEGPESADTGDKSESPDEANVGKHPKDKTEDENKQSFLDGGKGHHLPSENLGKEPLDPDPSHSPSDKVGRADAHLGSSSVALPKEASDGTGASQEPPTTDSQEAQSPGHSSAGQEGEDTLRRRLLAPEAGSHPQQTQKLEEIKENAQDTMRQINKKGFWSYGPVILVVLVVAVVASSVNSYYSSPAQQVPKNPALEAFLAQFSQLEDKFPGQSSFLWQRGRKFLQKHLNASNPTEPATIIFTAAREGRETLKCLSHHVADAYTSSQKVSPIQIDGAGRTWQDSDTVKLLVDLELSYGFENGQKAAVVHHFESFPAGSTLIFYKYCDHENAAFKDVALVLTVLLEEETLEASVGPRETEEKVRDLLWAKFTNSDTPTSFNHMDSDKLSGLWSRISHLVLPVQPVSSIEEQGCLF

[6] = optical density change of DRC41 E. coli – strain DRC41, OD650, 24 h, E. coli filamentation project, primary screen (AID 1093);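 further: MC1000 strain lacking acrAB efflux and sulA so SOS filamentation is blocked; test concentration not given here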; conditions: E. coli DRC41 growth, higher = more signal, called active from +8 up or from −8 down
[7] = probe aLefty2 binding to arrayed compounds – biochemical, biotinylated probe, 635/667 nm fluorescence, primary screen (AID 1094); conditions: small-molecule microarray, higher = more signal;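 further: score merges spot fluorescence near 667 nm with spot signal-to-noise ratio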
[8] = system: Noggin (protein binding on small-molecule microarray); assay: small molecules binding Noggin protein – biochemical, 635/667 nm fluorescence, primary screen (AID 1095); conditions: 635 nm fluorescence, higher = more signal;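 further: score merges 667 nm feature fluorescence with signal to noise over triplicate slides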
[9] = molecular target: Neurogenic locus notch homolog protein 3 (Homo sapiens) (UniProt Q9UM47); assay: small molecules binding NOTCH3 protein – biochemical, 635/667 nm fluorescence, primary screen (AID 1096); conditions: small-molecule microarray, 635 nm fluorescence, higher = more signal
Neurogenic locus notch homolog protein 3 (Homo sapiens), sequence (Q9UM47 whole entry, looked up): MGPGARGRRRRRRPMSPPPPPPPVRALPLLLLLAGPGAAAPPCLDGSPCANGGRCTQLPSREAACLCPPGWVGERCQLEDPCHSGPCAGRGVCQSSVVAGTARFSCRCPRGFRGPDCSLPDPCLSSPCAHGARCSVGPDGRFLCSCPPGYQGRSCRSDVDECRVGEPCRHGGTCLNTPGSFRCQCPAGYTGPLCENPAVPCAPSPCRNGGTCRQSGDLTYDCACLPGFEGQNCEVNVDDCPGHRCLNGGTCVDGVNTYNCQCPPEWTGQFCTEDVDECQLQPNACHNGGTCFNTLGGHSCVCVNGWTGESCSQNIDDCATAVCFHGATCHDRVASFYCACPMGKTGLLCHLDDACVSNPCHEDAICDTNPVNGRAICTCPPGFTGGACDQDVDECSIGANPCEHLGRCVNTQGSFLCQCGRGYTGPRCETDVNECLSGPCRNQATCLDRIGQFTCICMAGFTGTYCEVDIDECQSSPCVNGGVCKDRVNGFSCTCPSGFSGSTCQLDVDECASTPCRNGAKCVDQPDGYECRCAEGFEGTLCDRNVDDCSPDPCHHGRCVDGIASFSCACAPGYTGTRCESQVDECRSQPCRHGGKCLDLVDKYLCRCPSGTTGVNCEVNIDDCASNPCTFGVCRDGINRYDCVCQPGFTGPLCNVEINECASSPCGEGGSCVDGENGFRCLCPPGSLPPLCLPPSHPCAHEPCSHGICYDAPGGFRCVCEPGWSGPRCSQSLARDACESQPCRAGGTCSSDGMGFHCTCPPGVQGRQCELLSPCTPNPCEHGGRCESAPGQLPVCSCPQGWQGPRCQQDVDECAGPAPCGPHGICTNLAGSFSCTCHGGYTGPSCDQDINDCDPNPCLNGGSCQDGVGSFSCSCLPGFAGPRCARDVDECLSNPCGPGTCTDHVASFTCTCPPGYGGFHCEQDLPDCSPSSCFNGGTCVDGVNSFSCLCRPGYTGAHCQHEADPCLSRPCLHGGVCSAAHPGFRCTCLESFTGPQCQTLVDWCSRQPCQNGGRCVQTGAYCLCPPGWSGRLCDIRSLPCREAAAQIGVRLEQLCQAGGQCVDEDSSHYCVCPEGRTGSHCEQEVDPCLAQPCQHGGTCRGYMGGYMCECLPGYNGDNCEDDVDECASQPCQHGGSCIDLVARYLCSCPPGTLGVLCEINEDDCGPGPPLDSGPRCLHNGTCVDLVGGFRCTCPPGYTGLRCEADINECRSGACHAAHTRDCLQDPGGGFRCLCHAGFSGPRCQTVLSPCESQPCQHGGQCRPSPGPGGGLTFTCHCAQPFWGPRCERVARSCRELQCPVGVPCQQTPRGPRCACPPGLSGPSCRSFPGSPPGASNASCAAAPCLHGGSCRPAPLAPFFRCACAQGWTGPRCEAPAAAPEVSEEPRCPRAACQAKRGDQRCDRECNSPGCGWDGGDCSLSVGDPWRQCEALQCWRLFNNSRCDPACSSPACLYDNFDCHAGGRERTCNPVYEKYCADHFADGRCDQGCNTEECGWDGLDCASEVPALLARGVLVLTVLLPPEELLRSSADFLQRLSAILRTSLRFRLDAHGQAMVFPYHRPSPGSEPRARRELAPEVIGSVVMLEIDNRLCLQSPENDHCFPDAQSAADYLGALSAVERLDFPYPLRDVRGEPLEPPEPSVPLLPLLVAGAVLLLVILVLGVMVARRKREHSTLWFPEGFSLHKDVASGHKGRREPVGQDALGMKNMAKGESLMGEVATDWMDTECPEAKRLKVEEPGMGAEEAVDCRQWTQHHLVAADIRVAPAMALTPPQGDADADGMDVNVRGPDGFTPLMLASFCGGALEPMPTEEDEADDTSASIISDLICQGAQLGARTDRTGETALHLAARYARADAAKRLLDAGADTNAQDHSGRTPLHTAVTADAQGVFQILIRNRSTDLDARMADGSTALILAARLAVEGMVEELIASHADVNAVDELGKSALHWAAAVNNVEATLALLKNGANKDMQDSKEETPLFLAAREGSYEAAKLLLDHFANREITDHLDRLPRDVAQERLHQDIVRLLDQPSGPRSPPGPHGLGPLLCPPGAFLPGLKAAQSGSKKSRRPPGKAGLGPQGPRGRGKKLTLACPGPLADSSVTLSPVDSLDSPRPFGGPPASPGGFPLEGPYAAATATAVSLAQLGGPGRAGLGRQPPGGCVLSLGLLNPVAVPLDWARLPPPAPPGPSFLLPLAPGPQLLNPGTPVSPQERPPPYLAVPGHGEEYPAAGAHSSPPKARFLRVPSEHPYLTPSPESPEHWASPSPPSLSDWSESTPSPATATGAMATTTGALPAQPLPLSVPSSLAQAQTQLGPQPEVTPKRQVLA

[10] = probe aEGFR binding to arrayed compounds – biochemical, biotinylated probe, 635/667 nm fluorescence, primary screen (AID 1097); conditions: small-molecule microarray, higher = more signal;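 further: probe is a biotinylated anti-EGFR antibody binding compounds printed on slides; score combines fluorescence near 667 nm and signal to noise of each spot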
[11] = system: Plasmodium falciparum Sir2 (PF13_0152, Sir2A); assay: Plasmodium falciparum Sir2A binding compounds – biochemical, small-molecule microarray, 635 nm fluorescence, primary screen (AID 1098); conditions: fluorescence 635 nm, higher = more signal;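 further: score merges spot fluorescence intensity with its signal-to-noise ratio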
[12] = probe aDKK1 binding to arrayed compounds – biochemical, biotinylated probe, 635/667 nm fluorescence, primary screen (AID 1099); conditions: small-molecule microarray, higher = more signal;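 further: score merges 667nm spot fluorescence with signal to noise across triplicate slides; reference of the scale not given here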
[13] = probe aCHRDL2 binding to arrayed compounds – biochemical, biotinylated probe, 635/667 nm fluorescence, primary screen (AID 1100); conditions: small-molecule microarray, higher = more signal
[14] = change in splice reporter luminescence, either direction, cell-based, HEK293, spliceosome inhibition project, primary screen (AID 1101); conditions: HEK293 splicing luciferase reporter, 24 h, higher = more signal, called active from +8 up or from −8 down;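 further: HEK293 cells carrying a splicing-competent luciferase reporter gene; test concentration not given here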
[15] = molecular target: Fibroblast growth factor 10 (Homo sapiens) (UniProt O15520); assay: compounds binding fibroblast growth factor 10 – biochemical, small-molecule microarray, 635 nm fluorescence, primary screen (AID 1102); conditions: FGF10 binding, fluorescence 635 nm, higher = more signal
Fibroblast growth factor 10 (Homo sapiens), sequence (O15520 whole entry, looked up): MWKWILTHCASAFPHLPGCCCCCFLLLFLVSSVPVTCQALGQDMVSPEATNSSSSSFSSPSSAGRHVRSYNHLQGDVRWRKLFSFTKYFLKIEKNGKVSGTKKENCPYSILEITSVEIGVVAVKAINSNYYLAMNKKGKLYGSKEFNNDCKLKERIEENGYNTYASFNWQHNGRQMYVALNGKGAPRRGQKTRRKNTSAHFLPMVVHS

[16] = system: glycogen synthase kinase-3 (GSK3A per assay name; protocol says GSK3B); assay: compounds binding glycogen synthase kinase-3 – biochemical, small-molecule microarray, 635 nm fluorescence, GSK3A, primary screen (AID 1103); conditions: fluorescence 635 nm, higher = more signal; further: the record names both GSK3A and GSK3B
[17] = molecular target: Epidermal growth factor receptor (Homo sapiens) (UniProt P00533); assay: compounds binding epidermal growth factor receptor – biochemical, small-molecule microarray, 635 nm fluorescence, primary screen (AID 1104); conditions: EGFR binding, higher = more signal;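 further: score merges 667 nm emission intensity with spot signal to noise over triplicate slides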
Epidermal growth factor receptor (Homo sapiens), sequence (P00533 whole entry, looked up): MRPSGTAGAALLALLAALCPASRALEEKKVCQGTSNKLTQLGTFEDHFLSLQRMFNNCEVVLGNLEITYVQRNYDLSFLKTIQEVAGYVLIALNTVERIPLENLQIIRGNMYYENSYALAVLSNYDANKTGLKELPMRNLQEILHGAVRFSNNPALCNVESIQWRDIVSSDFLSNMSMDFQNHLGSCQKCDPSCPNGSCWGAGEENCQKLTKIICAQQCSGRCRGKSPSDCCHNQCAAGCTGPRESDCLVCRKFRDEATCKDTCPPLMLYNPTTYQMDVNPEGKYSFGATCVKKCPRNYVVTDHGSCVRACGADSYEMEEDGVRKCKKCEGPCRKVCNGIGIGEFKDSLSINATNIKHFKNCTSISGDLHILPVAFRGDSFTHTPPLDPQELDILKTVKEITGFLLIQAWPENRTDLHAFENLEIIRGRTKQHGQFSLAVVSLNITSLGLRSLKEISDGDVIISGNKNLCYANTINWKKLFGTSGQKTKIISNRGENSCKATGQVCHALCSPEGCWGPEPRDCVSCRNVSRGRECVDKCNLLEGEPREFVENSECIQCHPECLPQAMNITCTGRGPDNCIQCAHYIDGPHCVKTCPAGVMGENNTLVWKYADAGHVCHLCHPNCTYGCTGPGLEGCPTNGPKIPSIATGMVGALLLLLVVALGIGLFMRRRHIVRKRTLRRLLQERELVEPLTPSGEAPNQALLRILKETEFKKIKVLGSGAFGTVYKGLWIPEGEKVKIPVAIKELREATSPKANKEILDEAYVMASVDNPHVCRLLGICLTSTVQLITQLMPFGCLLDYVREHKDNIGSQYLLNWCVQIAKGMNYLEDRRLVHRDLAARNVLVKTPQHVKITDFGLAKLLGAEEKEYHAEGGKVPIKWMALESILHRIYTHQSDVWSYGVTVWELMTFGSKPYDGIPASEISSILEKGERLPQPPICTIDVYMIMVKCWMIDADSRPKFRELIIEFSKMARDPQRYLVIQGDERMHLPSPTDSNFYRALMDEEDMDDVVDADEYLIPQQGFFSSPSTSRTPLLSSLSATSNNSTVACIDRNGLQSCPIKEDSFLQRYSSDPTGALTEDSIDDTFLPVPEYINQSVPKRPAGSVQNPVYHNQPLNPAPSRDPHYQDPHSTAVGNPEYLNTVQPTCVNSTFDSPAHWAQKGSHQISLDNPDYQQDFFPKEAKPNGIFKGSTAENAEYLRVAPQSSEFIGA

[18] = molecular target: Follistatin-related protein 3 (Homo sapiens) (UniProt O95633); assay: compounds binding follistatin-related protein 3 – biochemical, small-molecule microarray, 635 nm fluorescence, primary screen (AID 1105); conditions: FSTL3 binding, higher = more signal;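 further: score merges emission near 667 nm and signal to noise per printed spot across three slides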
Follistatin-related protein 3 (Homo sapiens), sequence (O95633 whole entry, looked up): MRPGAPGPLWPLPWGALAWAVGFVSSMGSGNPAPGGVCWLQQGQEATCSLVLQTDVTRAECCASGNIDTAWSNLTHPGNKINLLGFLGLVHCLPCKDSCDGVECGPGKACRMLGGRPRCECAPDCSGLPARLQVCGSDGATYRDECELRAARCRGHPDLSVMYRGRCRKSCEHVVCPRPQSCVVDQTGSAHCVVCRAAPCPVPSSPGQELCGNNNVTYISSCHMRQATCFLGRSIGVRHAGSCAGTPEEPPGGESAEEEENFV

[19] = molecular target: Dickkopf-related protein 1 (Homo sapiens) (UniProt O94907); assay: small molecules binding DKK1 protein – biochemical, small-molecule microarray, 635 nm fluorescence scan, primary screen (AID 1106); conditions: higher = more signal;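 further: score merges emission near 667 nm with signal to noise over three replicate slides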
Dickkopf-related protein 1 (Homo sapiens), sequence (O94907 whole entry, looked up): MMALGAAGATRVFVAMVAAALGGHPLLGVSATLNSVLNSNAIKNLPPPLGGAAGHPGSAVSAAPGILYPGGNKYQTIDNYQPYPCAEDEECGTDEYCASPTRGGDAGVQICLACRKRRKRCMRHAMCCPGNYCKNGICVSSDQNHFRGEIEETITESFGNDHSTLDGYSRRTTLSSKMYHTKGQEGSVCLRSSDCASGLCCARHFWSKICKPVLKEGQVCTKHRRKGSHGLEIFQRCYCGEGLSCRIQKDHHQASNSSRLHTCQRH

[20] = system: Inhibin beta A chain (activin A); assay: small molecules binding activin A – biochemical, small-molecule microarray, 635 nm fluorescence scan, primary screen (AID 1107); conditions: INHBA, higher = more signal;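 further: mouse activin A protein probed at 4.33 µg/mL on printed slides; score merges bound-protein fluorescence near 667 nm with spot signal-to-noise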

| SMILES | composite z-score [1] | z-score [2] | z-score [3] | z-score [4] | composite z-score [5] | z-score [6] | composite z-score [7] | composite z-score [8] | composite z-score [9] | composite z-score [10] | composite z-score [11] | composite z-score [12] | composite z-score [13] | z-score [14] | composite z-score [15] | composite z-score [16] | composite z-score [17] | composite z-score [18] | composite z-score [19] | composite z-score [20] |
| --- | --- | --- | --- | --- | --- | --- | --- | --- | --- | --- | --- | --- | --- | --- | --- | --- | --- | --- | --- | --- |
| C[C@H]1NC(=O)C([C@@H](C)OCc2ccccc2)NC(=O)[C@@]23C(=O)N[C@@H](Cc4ccccc4)C2[C@H](C)[C@@]2(C)O[C@H]2C3/C=C/CC/C=C/CNC1=O (stereo not given in full) | -0.1 | 0.607 (inactive) | -0.657 (inactive) | 0.261 (inactive) | -0.147 | 2.13 (inactive) | -0.016 | 0.598 | -0.0089 | 0.0143 | -0.0404 | 0.0094 | -0.298 | -1.39 (inactive) | 0.365 | -0.248 | 0.279 | 0.575 | 0.506 | 1.42 |
| CN(C)CCCC[C@@H]1NC(=O)[C@H]2C[C@@H](C(=O)NCCCCCCNC(=O)CS)[C@@H](c3ccc(O)cc3)N2C1=O | 1.17 | -1.22 (inactive) | -0.225 (inactive) | -0.342 (inactive) | 3.31 | 0.937 (inactive) | -0.0785 | 1.58 | 0.196 | -0.173 | 1.74 | -0.172 | 0.314 | -0.296 (inactive) | -0.31 | -0.323 | 0.0264 | 1.27 | -0.17 | 0.947 |
| COc1cc(NN2C(C(O)c3ccc(I)cc3)C=CC3C(=O)N(C)C(=O)C32)cc(OC)c1OC (stereo not given) | 0.0146 | 0.896 (inactive) | 0.605 (inactive) | 0.0514 (inactive) | 2.75 | 0.202 (inactive) | 0.0283 | -0.131 | -0.325 | 0.113 | 0.719 | 0.986 | 1.02 | 0.037 (inactive) | -0.0431 | -0.217 | -0.391 | -0.602 | -1.18 | 1.29 |
| Cc1cc(C)c(C(O)C2C=CC3C(=O)N(c4ccccc4)C(=O)C3N2Nc2ccc([N+](=O)[O-])cc2)c(C)c1 (stereo not given) | 1.54 | -0.695 (inactive) | 0.957 (inactive) | 2.16 (inactive) | 3.73 | 0.356 (inactive) | 0.216 | 0.525 | 1.02 | 0.0225 | 1.55 | 0.74 | 0.911 | 0.311 (inactive) | 0.693 | 1.3 | 0.326 | 1.45 | 0.275 | 0.471 |
| C=CCN1C(=O)[C@@]2(O[C@@H](CCn3cc([C@H](O)c4ccccc4)nn3)[C@H]([Si](C)(C)c3ccc(OC)cc3)[C@H]2C)c2cc(NC(=O)c3ccc(OC)cc3)ccc21 | 0.948 | 1.05 (inactive) | 0.0445 (inactive) | 0.7 (inactive) | 1.72 | 0.859 (inactive) | -0.0615 | 0.551 | 0.422 | -0.0564 | 0.185 | 0.041 | 0.143 | -0.345 (inactive) | -0.0229 | 0.0579 | -0.128 | 0.382 | 0.183 | 1.07 |
